# Data published in publication PMC5540273 (PLoS ONE, 2017).
# Read-outs that look alike come from different tables or passages of the source.
# Assays:
# FYN = conditions: concentration: 1 μM, replicates: in singlicate; n = 1
# GAK = conditions: concentration: 1 μM, replicates: in singlicate; n = 1
# GCN2(Kin.Dom.2,S808G) = system: T1, GCN2(Kin.Dom.2,S808G); conditions: concentration: 1 μM, replicates: in singlicate; n = 1
# T1 construct: gene EIF2AK4
# GRK1 = conditions: concentration: 1 μM, replicates: in singlicate; n = 1
# GRK2 = system: T2, GRK2; conditions: concentration: 1 μM, replicates: in singlicate; n = 1
# T2 construct: gene ADRBK1
# GRK3 = system: T3, GRK3; conditions: concentration: 1 μM, replicates: in singlicate; n = 1
# T3 construct: gene ADRBK2
# GRK4 = conditions: concentration: 1 μM, replicates: in singlicate; n = 1
# GRK7 = conditions: concentration: 1 μM, replicates: in singlicate; n = 1
# GSK3A = conditions: concentration: 1 μM, replicates: in singlicate; n = 1
# GSK3B = conditions: n = 1
# HASPIN = system: T4, HASPIN; conditions: concentration: 1 μM, replicates: in singlicate; n = 1
# T4 construct: gene GSG2
# HCK = conditions: concentration: 1 μM, replicates: in singlicate; n = 1
# HIPK1 = conditions: concentration: 1 μM, replicates: in singlicate; n = 1
# HIPK2 = conditions: concentration: 1 μM, replicates: in singlicate; n = 1
# HIPK3 = conditions: concentration: 1 μM, replicates: in singlicate; n = 1
# HIPK4 = conditions: concentration: 1 μM, replicates: in singlicate; n = 1
# HPK1 = conditions: concentration: 1 μM, replicates: in singlicate; n = 1
# HUNK = conditions: concentration: 1 μM, replicates: in singlicate; n = 1
# ICK = conditions: concentration: 1 μM, replicates: in singlicate; n = 1
# IGF1R = conditions: concentration: 1 μM, replicates: in singlicate; n = 1
# [1] = concentration: 1 μM, replicates: in singlicate
# 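Further: KINOMEscan kinase panel screen.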
smiles,measurement,setting,value
Cc1ccc(C(=O)Nc2ccc(Nc3ccnc4cc(-c5nccs5)ccc34)cc2O)cc1.Cl [GW494702],%Inh,FYN,25%
same,%Inh,GAK,10%
same,%Inh,"GCN2(Kin.Dom.2,S808G)",0%
same,%Inh,GRK1,17%
same,%Inh,GRK2,0%
same,%Inh,GRK3,41%
same,%Inh,GRK4,17%
same,%Inh,GRK7,0%
same,%Inh,GSK3A,0%
same,%Inh,GSK3B; [1],7%
same,%Inh,HASPIN,82%
same,%Inh,HCK,93.4%
same,%Inh,HIPK1,0%
same,%Inh,HIPK2,37%
same,%Inh,HIPK3,1%
same,%Inh,HIPK4,0%
same,%Inh,HPK1,1%
same,%Inh,HUNK,30%
same,%Inh,ICK,28%
same,%Inh,IGF1R,0%
C[C@@H]1CC[C@@H](C(=O)Nc2ccccc2)CN1c1cc(-c2ccc3c(N)n[nH]c3c2)nc(N)n1 [GSK2286062],%Inh,FYN,25%
same,%Inh,GAK,19%
same,%Inh,"GCN2(Kin.Dom.2,S808G)",0%
same,%Inh,GRK1,0%
same,%Inh,GRK2,0%
same,%Inh,GRK3,10%
same,%Inh,GRK4,0%
same,%Inh,GRK7,0%
same,%Inh,GSK3A,0%
same,%Inh,GSK3B; [1],0%
same,%Inh,HASPIN,5%
same,%Inh,HCK,0%
same,%Inh,HIPK1,0%
same,%Inh,HIPK2,0%
same,%Inh,HIPK3,0%
same,%Inh,HIPK4,25%
same,%Inh,HPK1,36%
same,%Inh,HUNK,11%
same,%Inh,ICK,0%
same,%Inh,IGF1R,23%
O=C(Nc1n[nH]c2nc(-c3ccc(O)cc3)ccc12)C1CC1 [SB-710363],%Inh,FYN,0%
same,%Inh,GAK,8%
same,%Inh,"GCN2(Kin.Dom.2,S808G)",0%
same,%Inh,GRK1,34%
same,%Inh,GRK2,0%
same,%Inh,GRK3,16%
same,%Inh,GRK4,20%
same,%Inh,GRK7,13%
same,%Inh,GSK3A,98.8%
same,%Inh,GSK3B; 1 µM,95.6%
same,%Inh,HASPIN,36%
same,%Inh,HCK,35%
same,%Inh,HIPK1,94.4%
same,%Inh,HIPK2,91.8%
same,%Inh,HIPK3,90.5%
same,%Inh,HIPK4,21%
same,%Inh,HPK1,17%
same,%Inh,HUNK,0%
same,%Inh,ICK,98.5%
same,%Inh,IGF1R,0%
COc1cc(Nc2nccc(-c3c(-c4cccc(NC(=O)c5c(F)cccc5F)c4)nn4ncccc34)n2)cc(OC)c1OC [GSK327238],%Inh,FYN,97.5%
same,%Inh,GAK,31%
same,%Inh,"GCN2(Kin.Dom.2,S808G)",69%
same,%Inh,GRK1,0%
same,%Inh,GRK2,0%
same,%Inh,GRK3,0%
same,%Inh,GRK4,0%
same,%Inh,GRK7,0%
same,%Inh,GSK3A,11%
same,%Inh,GSK3B; [1],7%
same,%Inh,HASPIN,0%
same,%Inh,HCK,96.6%
same,%Inh,HIPK1,0%
same,%Inh,HIPK2,0%
same,%Inh,HIPK3,18%
same,%Inh,HIPK4,29%
same,%Inh,HPK1,82%
same,%Inh,HUNK,12%
same,%Inh,ICK,4%
same,%Inh,IGF1R,95.8%
CC(=O)Nc1nc2cnc(Nc3cc(NC(=O)c4cccc(C5(C#N)CC5)c4Cl)ccc3C)nc2s1,%Inh,FYN,50%
same,%Inh,GAK,0%
same,%Inh,"GCN2(Kin.Dom.2,S808G)",19%
same,%Inh,GRK1,6%
same,%Inh,GRK2,0%
same,%Inh,GRK3,14%
same,%Inh,GRK4,14%
same,%Inh,GRK7,15%
same,%Inh,GSK3A,0%
same,%Inh,GSK3B; [1],0%
same,%Inh,HASPIN,0%
same,%Inh,HCK,53%
same,%Inh,HIPK1,27%
same,%Inh,HIPK2,0%
same,%Inh,HIPK3,0%
same,%Inh,HIPK4,6%
same,%Inh,HPK1,1%
same,%Inh,HUNK,12%
same,%Inh,ICK,0%
same,%Inh,IGF1R,0%
c1ccc(Oc2ccc(Nc3ccnc4cc(-c5ccc(CNCCN6CCOCC6)o5)ccc34)cc2)nc1 [GW567145],%Inh,FYN,57%
same,%Inh,GAK,82%
same,%Inh,"GCN2(Kin.Dom.2,S808G)",0%
same,%Inh,GRK1,0%
same,%Inh,GRK2,0%
same,%Inh,GRK3,48%
same,%Inh,GRK4,0%
same,%Inh,GRK7,0%
same,%Inh,GSK3A,6%
same,%Inh,GSK3B; [1],0%
same,%Inh,HASPIN,43%
same,%Inh,HCK,76%
same,%Inh,HIPK1,0%
same,%Inh,HIPK2,0%
same,%Inh,HIPK3,10%
same,%Inh,HIPK4,0%
same,%Inh,HPK1,15%
same,%Inh,HUNK,12%
same,%Inh,ICK,0%
same,%Inh,IGF1R,0%
COC(=O)Nc1nc2cc(Oc3ccc(NC(=O)Nc4cc(C(F)(F)F)ccc4F)cn3)ccc2[nH]1.Cl.Cl [GW681170],%Inh,FYN,41%
same,%Inh,GAK,5%
same,%Inh,"GCN2(Kin.Dom.2,S808G)",0%
same,%Inh,GRK1,0%
same,%Inh,GRK2,0%
same,%Inh,GRK3,0%
same,%Inh,GRK4,0%
same,%Inh,GRK7,0%
same,%Inh,GSK3A,0%
same,%Inh,GSK3B; [1],8%
same,%Inh,HASPIN,47%
same,%Inh,HCK,15%
same,%Inh,HIPK1,0%
same,%Inh,HIPK2,0%
same,%Inh,HIPK3,0%
same,%Inh,HIPK4,91.6%
same,%Inh,HPK1,16%
same,%Inh,HUNK,7%
same,%Inh,ICK,0%
same,%Inh,IGF1R,12%
O=C(Nc1n[nH]c2cc(-c3ccoc3)ccc12)C1CC1 [SB-738481],%Inh,FYN,0%
same,%Inh,GAK,2%
same,%Inh,"GCN2(Kin.Dom.2,S808G)",0%
same,%Inh,GRK1,18%
same,%Inh,GRK2,0%
same,%Inh,GRK3,0%
same,%Inh,GRK4,44%
same,%Inh,GRK7,9%
same,%Inh,GSK3A,92.7%
same,%Inh,GSK3B; 1 µM,54%
same,%Inh,HASPIN,27%
same,%Inh,HCK,0%
same,%Inh,HIPK1,57%
same,%Inh,HIPK2,65%
same,%Inh,HIPK3,58%
same,%Inh,HIPK4,46%
same,%Inh,HPK1,7%
same,%Inh,HUNK,0%
same,%Inh,ICK,94.8%
same,%Inh,IGF1R,0%
c1ccc(-c2n[nH]cc2Nc2ccnc3ccccc23)nc1 [GW694077],%Inh,FYN,36%
same,%Inh,GAK,100%
same,%Inh,"GCN2(Kin.Dom.2,S808G)",0%
same,%Inh,GRK1,7%
same,%Inh,GRK2,0%
same,%Inh,GRK3,33%
same,%Inh,GRK4,81%
same,%Inh,GRK7,0%
same,%Inh,GSK3A,0%
same,%Inh,GSK3B; [1],7%
same,%Inh,HASPIN,100%
same,%Inh,HCK,0%
same,%Inh,HIPK1,92.7%
same,%Inh,HIPK2,98.6%
same,%Inh,HIPK3,98.3%
same,%Inh,HIPK4,47%
same,%Inh,HPK1,32%
same,%Inh,HUNK,0%
same,%Inh,ICK,0%
same,%Inh,IGF1R,2%
